Compounds without any hit were thinned out: in the full panel of roughly 79,000, 15% have a hit. A number with no mark means an inactive call. The source made the active and inactive calls. Rule as the data show it: active = growth inhibition above about 70%; inactive = the rest.

A short description of this assay: NCI Yeast Anticancer Drug Screen. Data for the rad52 strain (AID 147).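 Also: 0% = growth of vehicle-treated control cultures.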 Particulars: S. cerevisiae rad52 mutant growth inhibition, hits give high values. Here is the method: Growth inhibition of yeast strains with defined genetic alterations is measured as a screen for potential anti-cancer activity. Selected strains with alterations in DNA damage repair or cell cycle control were exposed to compounds and growth inhibition was measured relative to vehicle treated controls. The strain used in this assay is rad52

For the molecule `Cc1ccc(NCCNCCO)c2c(=O)c3cc(O)ccc3sc12`, the growth inhibition is -5% (at 1.2 µM); 12% (at 3.7 µM); 30% (at 11.0 µM); 90% (active) (at 33.0 µM); 93% (active) (at 100.0 µM).
As for `CCCCCCCCCCCCCCCCOP(=O)(O)OCC(N)C(=O)O` (stereo not given), the growth inhibition (at 1.2 µM) was -2%; the growth inhibition (at 3.7 µM) was 5%; the growth inhibition (at 11.0 µM) is 54%; the growth inhibition (at 33.0 µM) is 98% (active); the growth inhibition (at 100.0 µM) was 98% (active).
Turning to `CCN(CC)CCNc1ccc2ncn3c4cc(OC)c(OC)c(=O)c4c(O)c1c23`, the growth inhibition (at 1.2 µM) is 15%; the growth inhibition (at 3.7 µM) was 14%; the growth inhibition (at 11.0 µM) is 40%; the growth inhibition (at 33.0 µM) is 36%; the growth inhibition (at 100.0 µM) was 59%.
The like results for `Nc1ccc(F)cc1S` were, in that order, -2%, -15%, -11%, 60% and 98% (active).
Take `c1ccc2c(c1)sc1c3cnccc3ccc21`: the growth inhibition is 11% (at 1.2 µM); 41% (at 3.7 µM); 62% (at 11.0 µM); 84% (active) (at 33.0 µM); 86% (active) (at 100.0 µM).
In the case of `N=C1N=Nc2nc(C3(c4nc5n(c4O)C(=N)N=N5)Cc4ccccc4C3=O)c(O)n21` (stereo not given), the growth inhibition (at 1.2 µM) was -1%; the growth inhibition (at 3.7 µM) is 1%; the growth inhibition (at 11.0 µM) is 5%; the growth inhibition (at 33.0 µM) is 18%; the growth inhibition (at 100.0 µM) is 69%.
For the molecule `CC(/C=C/c1ccccc1)=N\NC(N)=S`, the growth inhibition is, setting by setting: (at 1.2 µM) 4%; (at 3.7 µM) 16%; (at 11.0 µM) 16%; (at 33.0 µM) 24%; (at 100.0 µM) 72% (active).
As for `O=C(CC(C(=O)O)N1CCOCC1)c1ccccc1` (stereo not given), the growth inhibition runs as follows: (at 1.2 µM) -1%; (at 3.7 µM) -2%; (at 11.0 µM) 0%; (at 33.0 µM) 32%; (at 100.0 µM) 73% (active).

Values taken from PubChem BioAssay (NCI).
